MCF10A rerep: inducers of DNA re-replication in MCF 10A breast cells; MCF 10A DNA re-replication, Hoechst nuclear intensity, 48 h; Potency, µM (doses to about 46.1 µM), actives largely listed as activators; actives 2.9% (n = 350,000); note: nearly all actives have a fitted effect of over 50% in size
SW480 rereplic: DNA re-replication induction in SW480 cells; SW480 DNA re-replication, Hoechst DNA content imaging, 48 h; Potency, µM (titrated, usually from 46.1 µM), most hits filed as activators; actives 1.8% (n = 340,000); AID 624297; note: nearly all actives have a fitted effect of over 55% in size
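Per well, 250 cells were exposed to pinned compound for 48 hr. Nuclear DNA was visualised with Hoechst (40 min, 37 C) and total object intensity recorded by fluorescence scanning.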
KB-3-1 cytotox: KB-3-1 parental cell cytotoxicity; KB-3-1 viability, CellTiter-Glo ATP luminescence, 72 h; Potency, µM (highest dose often 46.1 µM), hits mostly cytotoxic; actives 1.4% (n = 400,000); AID 1347075; note: nearly all actives have a fitted effect of over 60% in size
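Viability of parental KB-3-1 cells, measured by CellTiter-Glo luminescence, followed a 72 h incubation at 37 °C with pinned compounds in phenol-red-free DMEM containing 10% FBS.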
S-ASM inh: blocks human secretory acid sphingomyelinase | AID 504937 | P17405 | Potency, µM (doses to about 57.5 µM), actives largely listed as inhibitors | placental ASM, HMU-PC fluorogenic substrate, 60 min | actives 0.006% (n = 340,000)
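Fluorescence read-out (Ex 386 nm, Em 447 nm) after stopping the reaction at pH 10. Enzyme: ASM from human placenta; substrate HMU-PC0, 9 uM final; 60 min, 37 °C. Compound preincubation 10 min, ambient temperature.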
KB-V1 MDR tox: kills drug-selected multidrug resistant KB-V1 cells | actives 3.4% (n = 400,000) | AID 1347076 | KB-V1 MDR cells viability, CellTiter-Glo, 72 h | Potency, µM (series often up to 46.1 µM), hits mostly cytotoxic; note: nearly all actives have a fitted effect of over 60% in size
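qHTS viability screen in drug-selected KB-V1 MDR cells: 72 h compound treatment at 37 degrees C, ATP luminescence end point.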
Giardia kill: Giardia lamblia killing; actives 0.15% (n = 340,000); Giardia lamblia trophozoite viability; activity change, % at 7.66 µM, hits read low; in the data active = activity change below about -80%; inconclusive = between about -30% and that limit;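 note: parasites exposed to compound for two days anaerobically before the ATP read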
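Viability, read as ATP luminescence: trophozoites at 100 cells/well, compound added, 48 hrs anaerobic at 37 deg C, then 15-30 min room-temperature development before reading.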
Each line names hits and unclear results; the compound was inactive in the other large screens. Sampled rows, rich in hits. Any-hit rate of the full collection: about 6.9%. Unless noted, calls come from the whole dose curve; as a rule, active = well fitted curve in the direction sought with a large enough effect; inconclusive = small, poorly fitted or top-dose-only effect, or another doubt; inactive = no such curve, though single readings can be large; an effect the other way counts as inactive or inconclusive.

COc1ccccc1NS(=O)(=O)c1cc(NC(=O)c2ccccc2)ccc1N1CCCC1	none (no result: MCF10A rerep, SW480 rereplic, S-ASM inh, Giardia kill)
CCc1ccc(-n2nc3ccc(NC(=O)c4cc5ccccc5o4)cc3n2)cc1	none (no result: MCF10A rerep, SW480 rereplic, S-ASM inh, Giardia kill)
O=C1CCN2C=Nc3cccc4ccc1c2c34	KB-3-1 cytotox inconclusive, KB-V1 MDR tox 12µM
CCOc1ccc(C2NC(=O)NC(C)=C2C(=O)OCc2ccccc2)cc1 (configuration not stated)	MCF10A rerep 21µM, SW480 rereplic inconclusive, KB-3-1 cytotox inconclusive, KB-V1 MDR tox inconclusive
CCN1C(Nc2ccccc2)=NC[C@@H]1Cc1ccccc1	KB-V1 MDR tox inconclusive
CC1(C)Cc2c(c(N3CCCC3)nc3sc(C(=O)Nc4ccccc4)c(N)c23)CO1	MCF10A rerep 2.9µM, SW480 rereplic inconclusive
O=C(Nc1ccc(Cl)cc1C(=O)NCCN1CCOCC1)c1ccc(Cl)cc1Cl	KB-V1 MDR tox 4.6µM
CN(C)c1ccc(/C=C2\Cc3ccccc3C2=O)cc1	none (no result: MCF10A rerep, SW480 rereplic, S-ASM inh, Giardia kill)
C[C@@H]1CCCCO[C@H](CN(C)C(=O)c2ccncc2)[C@H](C)CN([C@@H](C)CO)C(=O)c2cc(NC(=O)c3ccccc3)ccc2O1	none (no result: MCF10A rerep, SW480 rereplic, S-ASM inh, Giardia kill)
O=C(O)COc1ccc(/C=C2\SC(=Nc3ccccc3)N(c3ccccc3)C2=O)cc1	none
COc1ccc(-c2cc3c(nn2)-c2ccccc2C3=O)cc1	KB-3-1 cytotox inconclusive, KB-V1 MDR tox 7.3µM, Giardia kill inconclusive
CCn1cc(CNC(=O)c2cc(COc3ccc(F)cc3Cl)on2)cn1	MCF10A rerep inconclusive, SW480 rereplic 18µM, KB-3-1 cytotox inconclusive, KB-V1 MDR tox inconclusive
COc1ccc(NC(=O)N2CCCc3ccccc32)cc1	none
O=C1CSC2(C(=O)N(Cc3ccccc3)c3ccccc32)N1c1ccc(Cl)cc1 (configuration not stated)	KB-3-1 cytotox inconclusive (no result: MCF10A rerep, SW480 rereplic, S-ASM inh, Giardia kill)
CN1CCC(OC(=O)Cc2ccc(Cl)cc2)CC1	SW480 rereplic 15µM, KB-V1 MDR tox inconclusive
COc1ccc2cc(-c3cc(C(=O)OCC(=O)Nc4c(C)n(C)n(-c5ccccc5)c4=O)c4ccccc4n3)ccc2c1	MCF10A rerep inconclusive, KB-V1 MDR tox inconclusive, Giardia kill -94
N/C(Cc1ccc([N+](=O)[O-])cc1)=N\OC(=O)c1ccc([N+](=O)[O-])cc1	KB-V1 MDR tox inconclusive
CC(C)(C)C1CCC(CN2C(Nc3ccccc3)=NC[C@@H]2Cc2ccccc2)CC1 (some centres not stated)	SW480 rereplic inconclusive, KB-3-1 cytotox inconclusive, KB-V1 MDR tox 18µM
O=C1c2ccccc2CCc2ccccc21	none
CC(C)(C(=O)O)c1ccc(C(O)CCCN2CCC(C(O)(c3ccccc3)c3ccccc3)CC2)cc1 (configuration not stated)	none (no result: KB-3-1 cytotox, KB-V1 MDR tox)
COc1ccccc1CN(Cc1cc2cc(C)ccc2[nH]c1=O)Cc1nnnn1CC1CCCO1 (configuration not stated)	MCF10A rerep inconclusive, KB-V1 MDR tox 21µM
CCOc1cc(CNC(=O)c2ccc3c(c2)N(C)C(=O)C2CCCCN32)ccc1OC (configuration not stated)	none (no result: MCF10A rerep, SW480 rereplic, S-ASM inh, Giardia kill)
Cc1ccc2c(c1)-c1c(ssc1=S)C(C)(C)N2C(=O)CSc1nncn1C	KB-3-1 cytotox inconclusive, KB-V1 MDR tox inconclusive
Cc1ccc(C)c(OCCC(=O)Nc2cccc(S(=O)(=O)NC3=NCCCCC3)c2)c1	MCF10A rerep inconclusive
CCOC(=O)C(C)Oc1cccc2c(=O)n(CC(=O)NCc3ccco3)ccc12 (configuration not stated)	MCF10A rerep inconclusive, SW480 rereplic 1.3µM, KB-3-1 cytotox 0.73µM
COc1ccccc1-n1ccnc(SCC(=O)NCc2ccccc2Cl)c1=O	KB-V1 MDR tox 20.6µM

Screens (PubChem BioAssay)
